Test results taken from PubChem BioAssay (NCI).
This is part of a sample that, as a whole, favours compounds with a hit. Of some 83,000 tested, about 20% had one in any assay.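 Results are percent growth after 48 hours of single-concentration exposure. 100 means growth as in untreated cells, lower positive values show inhibition; negative values down to -100 show cell death.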 Unmarked numbers belong to inactive results. Activity calls are given as the source filed them. How the source made its calls: active means growth percent below 10; inactive means the rest.

Legend:
Test in all cases: NCI-60 one-dose screen, 48 h (100 = growth as untreated, 0 = no growth, -100 = all killed)
Conditions in all cases: 10 µM unless noted
[1] = system: BT-549 breast
[2] = system: MDA-MB-435 melanoma
[3] = system: SW-620 colon
[4] = system: MCF7 breast
[5] = system: HCT-116 colon
[6] = system: HCC-2998 colon
[7] = system: KM12 colon

SMILES	growth [1]	growth [2]	growth [3]	growth [4]	growth [5]	growth [6]	growth [7]
Cn1cc(-c2nc(-c3c[nH]c4ncc(F)cc34)cs2)c2cccnc21	108%	98.2%	104%	77.9%	101%	81.6%	99.3%
O=[N+]([O-])c1ccc2c(c1)S(=O)c1cc([N+](=O)[O-])ccc1N2	102%	106%	95.8%	99.2%	94%	104%	102%
O=C1NCN(c2ccccc2)C12CCN(CCCC(c1ccc(F)cc1)c1ccc(F)cc1)CC2	61.6%	47.7%	77%	37.8%	30.1%	15.9%	76.3%
Cn1cc(-c2csc(-c3c[nH]c4ncccc34)n2)c2cc(F)cnc21	74.1%	20%	81.3%	56.8%	59.8%	62.2%	49.4%
Cn1cc(-c2csc(-c3cn(C)c4ncccc34)n2)c2cc(F)cnc21	85.7%	8.5% (active)	61.7%	58%	72.5%	77.3%	60.7%
Cc1cc(NC(=O)Nc2cccc3ccccc23)no1	79.9%	101%	109%	84%	95%	104%	112%
COc1ccc(C(=O)COc2cccc(/C=C3\Oc4ccc5ccccc5c4C3=O)c2)cc1	-96.9% (active)	94.7%	19%	10.1%	29%	60%	97.9%
CCC(=O)Nc1ccccc1C#C/C=C\C#Cc1ccccc1C(F)(F)F	39.9%	0.785% (active)	29.7%	33.2%	41%	70.6%	41.5%
CN1CCN(CC(=O)Nc2nc3c(s2)Nc2cc(Cl)c(Cl)cc2NC3=O)CC1	100%	107%	112%	104%	100%	110%	102%
COC(=O)[C@]1(C(C)C)N[C@H](c2cn(-c3ccccc3)nc2-c2ccccc2)[C@@H]2C(=O)N(c3ccc(Cl)cc3)C(=O)[C@@H]21	86.7%	105%	99.4%	96.6%	89.8%	109%	95.3%
CCOC(=O)c1c2c(c(C)n1Cc1ccccc1)-c1nc(N)ncc1CC2	162%	136%	104%	106%	90.7%	97.4%	100%
COc1cc(NC(=O)c2cc3ccccc3cc2O)c(OC)cc1Cl	-24.3% (active)	3.67% (active)	17.5%	2.91% (active)	-21.3% (active)	-40.4% (active)	5.63% (active)
O=c1ccn(C2OC(CO)C(O)C2F)c(=O)[nH]1 (centres undefined)	115%	107%	102%	104%	108%	97.8%	111%
CC(NC(=O)C(C)Oc1ccc(Cl)cc1Cl)C(=O)O (centres undefined)	108%	104%	105%	99.1%	89.6%	94.4%	109%
COc1ccc2nc3cc(Cl)ccc3c(N3CCN(c4ccnc(Nc5ccc(F)cc5)n4)CC3)c2c1	88.3%	74.5%	89.2%	48.8%	41.4%	79.5%	79.1%
Cc1cc(C)c(OC(=O)CSc2nc3ccccc3c(=O)n2CCc2ccccc2)cc1C	104%	100%	103%	93.7%	80.1%	102%	92%
CC(=O)n1c2ccccc2c2ccccc21	119%	106%	106%	104%	102%	96.1%	114%
O=C1C(Cl)=C(N=Nc2c(Cl)c(O)c3ccccc3c2O)C(=O)c2ccccc21	62%	-31.7% (active)	90%	62.6%	70.4%	74.4%	86.4%
C[C@]12CC[C@@H]3c4ccc(O)cc4CC[C@H]3[C@@H]1CC[C@@H]2NS(=O)(=O)c1cccc(Br)c1	69.2%	48.4%	81.4%	37.5%	44.2%	89.4%	51.2%
CCCCCCCC1(C)NC(=O)NC1=O (centres undefined)	121%	123%	100%	97.6%	103%	140%	113%
COC(=O)CCC1=C(C)C(C)=N/C1=C\c1[nH]c(-c2ccc[nH]2)cc1OC	29.2%	-5.95% (active)	7.46% (active)	4.8% (active)	-59.8% (active)	12.5%	12.7%
Cc1nn(-c2ccccc2)c2c1oc(=O)c1cc(Cl)ccc12	91%	106%	106%	92.7%	95.2%	102%	93.8%
CN(C)c1cccc2c(S(=O)(=O)N[C@H]3CC[C@H]4[C@@H]5CCc6cc(O)ccc6[C@H]5CC[C@]34C)cccc12	35.9%	-46.4% (active)	24.8%	12.9%	13.1%	60.6%	18.5%
O=C1c2nsnc2C(=O)c2c(F)c(F)c(F)c(F)c21	-96.7% (active)	-67.9% (active)	-57.3% (active)	-45.1% (active)	-93.1% (active)	-22.4% (active)	-44% (active)

SMILES	growth [1]	growth [2]	growth [3]	growth [4]	growth [5]	growth [6]	growth [7]
COc1ccc(C(=O)/C=C/c2c(Cl)nc3c(c(C)nn3-c3ccccc3)c2-c2ccc(Br)cc2)cc1	97.5%	107%	110%	96.7%	102%	114%	109%
C/C(=C\CCc1ccsc1)CC/C=C(\C)CCCN1CCC(CO)CC1	36.2%	13%	-29.8% (active)	16%	-2.6% (active)	-14.9% (active)	5.04% (active)
COc1ccc2c3c(c(OCCCN(C)C)nc2c1)-c1ccc(Cl)cc1C3=O	92.5%	-7.72% (active)	-78.7% (active)	-82.3% (active)	-90.9% (active)	-95.2% (active)	-32.2% (active)
CC(C)c1ccc(C(=O)Nc2sc3c(CN(C)C)c(O)ccc3c2C(N)=O)cc1	64.4%	63%	-37.8% (active)	-16.2% (active)	-46.5% (active)	-54.6% (active)	6.38% (active)
Cc1nc2cc(NC(=O)CN3CCN(CCN4C(=O)c5cccc6cccc(c56)C4=O)CC3)ccc2s1	70.1%	57.8%	31.4%	32.5%	22.3%	59.4%	51.6%
O=C(/C=C/c1cc2ccccc2[nH]c1=O)c1ccc(Cl)cc1	29.4%	8.38% (active)	-19.9% (active)	15.2%	2.8% (active)	10.2%	-1.06% (active)
COc1ccc(-c2cc(C(=O)Nc3nc4cc(C)c(C)cc4s3)nc3cc(-c4ccccc4)nn23)cc1OC	122%	96.8%	47.3%	99%	108%	99.7%	112%
c1cnc2ccc3ncccc3c2c1	108%	129%	100%	92%	95.7%	124%	110%
COc1ccc(-c2oc3cc(O)c(OC)c(O)c3c(=O)c2OC)cc1O	-4.89% (active)	-45.9% (active)	19.2%	19%	2.2% (active)	90.1%	2.13% (active)
O=C(CSCC(=O)N/N=C/c1ccccc1O)N/N=C\c1ccccc1O	1.06% (active)	50.9%	39.3%	19.5%	16.6%	30.1%	37.3%
CCCCCCCCCCCCNc1ncnc2[nH]ncc12	62.9%	71.7%	83.1%	59%	53.3%	92.4%	79.2%
c1csc([C@@H]2C[C@@H]3Cc4ccc5ccccc5c4N2O3)c1	112%	87.1%	98.5%	99.8%	101%	105%	103%
COc1ccc(/C=C2\NC(=S)NC2=O)cc1	105%	110%	105%	99.9%	99.4%	117%	101%
CC(c1cc(Cl)ccc1O)c1cc(Cl)ccc1O	44.7%	-2.51% (active)	30.6%	20.1%	15.2%	63%	31.8%
O=C(NCCc1ccccc1)C1CCC(=O)N1Cc1ccc(Br)cc1 (centres undefined)	107%	110%	97.5%	102%	77.9%	108%	106%
Nc1ccc2c(c1)/C(=N/O)c1cc([N+](=O)[O-])ccc1-2	50.8%	50.9%	13.1%	81.8%	47.3%	103%	64.8%
COc1ccc(Cn2c(NCCCN(C)C)nc(=O)n(Cc3ccc(F)cc3)c2=O)cc1	92.5%	102%	100%	87.9%	93.8%	101%	99.8%
CN1COc2ccc3ccccc3c2C1	98.1%	106%	99.7%	91.8%	93.1%	93%	105%
COc1ccc(-c2cncn2-c2ccc(-c3nc4cc(OC)c(OC)c(OC)c4s3)cc2)cc1N	31.5%	47.6%	63.6%	39.9%	36.3%	80.5%	51.8%
Cc1cc(CC(=O)O)n(C)c1C(=O)c1ccc(Cl)cc1	101%	106%	103%	120%	102%	108%	105%
c1coc([C@@H]2C[C@@H]3Cc4ccc5ccccc5c4N2O3)c1	105%	103%	103%	84.6%	99.2%	107%	107%
S=C1SCN(Cc2ccccc2)CN1Cc1ccco1	102%	37.8%	41.7%	18.2%	25.5%	103%	58.2%
CCCCOc1ccc(C(C)(C)c2ccc(OCCCC)cc2)cc1	106%	117%	112%	104%	95.8%	105%	120%
COc1ccc(-c2cc(Cc3cccs3)c(=O)n(Cn3ccc4ccccc43)n2)cc1	116%	90.8%	114%	95.2%	106%	107%	110%

SMILES	growth [1]	growth [2]	growth [3]	growth [4]	growth [5]	growth [6]	growth [7]
Cc1nn(-c2ccccc2)c2nc(Cl)c(/C=C/C(=O)c3ccccc3)c(-c3ccccc3)c12	87.9%	103%	112%	96.1%	95.5%	103%	106%
OCCOc1c(Cl)cc(Cl)cc1Cl	109%	103%	98.7%	89%	109%	110%	115%
CCOC(=O)C1=NN(c2ccc(Cl)cc2)C2C3N(c4ccc(Cl)cc4)N=C(C(=O)OCC)N3c3ccccc3N12 (centres undefined)	123%	100%	110%	85.7%	87.9%	97.5%	103%
COc1ccc(-c2csc(NC(=O)c3cc(OC)c(OC)c(OC)c3)n2)cc1	106%	96.4%	102%	98.3%	106%	112%	108%
COc1ccc(-c2nn(-c3cccc(Cl)c3)cc2C2CC(c3ccccc3)=NN2C(C)=O)cc1 (centres undefined)	74.7%	88.5%	73.6%	68%	60.9%	95.4%	96.4%
COc1cc(C2NC(c3ccc(Cl)cc3)C(C)/C(=N/NC(N)=S)C2C)cc(OC)c1OC (centres undefined)	111%	107%	106%	90.3%	73.1%	126%	88.6%
O=C(NN(C(=O)c1ccccc1)c1cccs1)c1ccccc1	98%	124%	104%	110%	93.7%	103%	117%
COc1ccc(-c2cn(-c3ccccc3)c(-c3ccccc3)n2)cc1OC	15%	35.7%	5.69% (active)	19.1%	20.3%	58.8%	-3.88% (active)
CC12CCC3C(CCC4CC(=O)/C(=C\O)CC43C)C1CCC(=O)O2 (centres undefined)	112%	110%	110%	102%	100%	101%	115%
COc1ccc2c(c1)nc(N)c1c3cc(OC)c(OC)cc3cn21	79.8%	-26.7% (active)	34.5%	17.5%	27.7%	54.5%	26.9%
Oc1[nH]c2ccccc2c1/C=c1/ccc2c(c1)N=C(c1cc(F)cc(F)c1)N=2	40.4%	25.2%	36.4%	25.1%	28.7%	81.1%	34%
C/C(=C\CCc1ccoc1)CC/C=C(\C)CCCN1CCC(CO)CC1	54.2%	44.2%	18.2%	28.9%	31%	46.5%	44.6%
c1cncc(CNc2ccccc2-c2nnc(Nc3ccc4c(c3)OCO4)o2)c1	39.2%	-28% (active)	30.6%	9.29% (active)	8.54% (active)	20.1%	3.86% (active)
CC1=NN(c2ccccc2Cl)C(=O)/C1=C\c1cn(S(=O)(=O)c2ccc(C)cc2)c2ccccc12	112%	105%	98.4%	113%	88.2%	88.5%	109%
Nc1nc(SCc2ccccc2Cl)c(-c2ccccc2)c(SCc2ccccc2Cl)n1	113%	88.8%	77.3%	78%	82.2%	99%	85.7%
Nc1ccc(C2=Nc3cccc4cccc(c34)S2)cc1	83.4%	98.3%	97.2%	45.2%	81.7%	61.4%	76.5%
CCOc1nc(-c2ccccc2)cc2c(O)c(-c3nnco3)[nH]c(=O)c12	41.6%	63.8%	32.2%	23.3%	39.7%	61.5%	48.9%
Cc1cc(NCCCNc2ccnc3cc(Cl)ccc23)nc(N2CCN(C)CC2)n1	95.6%	46%	37.3%	33.1%	18.5%	48.9%	52.6%
S=c1[nH]nc2sc3ccccc3n12	116%	118%	105%	98.4%	102%	109%	115%
Cc1[nH]n(C(N)=S)c(=O)c1N=Nc1ccc(F)c(Cl)c1	143%	107%	111%	103%	95.5%	95.7%	90%
COc1cccc(-c2nnc(N)o2)c1	87.4%	105%	103%	101%	100%	83.3%	106%
CCN(CC)c1ccc(CN(CC(=O)c2ccc(Cl)c(Cl)c2)Cc2ccccc2)cc1	109%	106%	96%	95.5%	104%	107%	109%
Cc1cc([N+](=O)[O-])c(C)cc1C(=O)O	92.5%	102%	108%	97.6%	102%	109%	102%
COc1ccc2[nH]cc(/C=C3/C(=O)Nc4ccc(F)cc43)c2c1	134%	93.8%	101%	56.3%	86%	93%	27%
